mcGAS MS inh: inhibitors of Mus musculus cyclic GMP-AMP synthase, initial high-throughput assay, cell-free, RapidFire MS; Q8C6L5; recombinant mouse cGAS, cGAMP by RapidFire MS; inhibition, % at 12.5 µM; 0.18% of 130,000 active; AID 1259397, 2018;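 active means inhibition of cGAS enzyme activity at or above 60%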;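 further: enzyme stimulated by 45 bp dsDNA with ATP and GTP substrates; cGAMP share of summed cGAMP plus half ATP and half GTP signals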
Target sequence (Q8C6L5 whole entry, looked up): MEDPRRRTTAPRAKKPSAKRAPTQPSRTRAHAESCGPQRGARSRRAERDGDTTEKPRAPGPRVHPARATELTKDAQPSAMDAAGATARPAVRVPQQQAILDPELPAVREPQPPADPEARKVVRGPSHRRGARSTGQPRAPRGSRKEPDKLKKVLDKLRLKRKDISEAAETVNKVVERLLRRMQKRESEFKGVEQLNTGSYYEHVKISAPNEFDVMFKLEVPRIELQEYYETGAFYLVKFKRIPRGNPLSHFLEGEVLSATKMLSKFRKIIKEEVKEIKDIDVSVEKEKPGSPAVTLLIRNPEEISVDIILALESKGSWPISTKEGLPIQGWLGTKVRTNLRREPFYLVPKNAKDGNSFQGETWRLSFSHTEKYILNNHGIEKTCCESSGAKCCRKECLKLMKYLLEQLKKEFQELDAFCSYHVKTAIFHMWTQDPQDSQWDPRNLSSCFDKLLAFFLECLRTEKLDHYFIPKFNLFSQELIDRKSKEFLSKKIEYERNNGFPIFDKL
Large screens that a line does not name were inactive; ! = not active in a repeat. This excerpt belongs to a sample that is enriched for hits.

COC(=O)c1ccc(CCNS(=O)(=O)N2CCCCCC2)cc1	none
S=c1nc(-c2ccccc2)c(-c2ccccc2)n[nH]1	none
Cc1nnc(NC(=O)c2cccc(C(=O)O)c2)s1	none
CCOC(=O)CCC(=O)O[C@H]1[C@H](O[C@@H]2[C@@H](C)[C@H](O[C@H]3C[C@@](C)(OC)[C@@H](O)[C@H](C)O3)[C@@H](C)C(=O)O[C@H](CC)[C@@](C)(O)[C@H](O)[C@@H](C)C(=O)[C@H](C)C[C@@]2(C)O)O[C@H](C)C[C@@H]1N(C)C	none
Nc1nc2[nH]cc(CCc3ccc(C(=O)N[C@H](CCC(=O)O)C(=O)O)cc3)c2c(=O)[nH]1	none
COc1ccc(/C=C2N=C(/C=C/c3cccc(Cl)c3Cl)OC\2=O)cc1	none
Cc1ccccc1-n1ncc2c(C3CC3)nn(CC(=O)N3CC(C)OC(C)C3)c(=O)c21 (stereo not drawn)	none
COCCn1c(SCC(=O)Nc2nccs2)nc2c(c1=O)SC(C)C2 (stereo not drawn)	none
COc1ccc(-c2csc(NC(=O)C3COc4ccccc4C3)n2)cc1 (stereo not drawn)	none
CCN(CC)CCNc1ccc(CO)c2sc3ccccc3c(=O)c12	mcGAS MS inh 66.3!
Cc1cc(N2C(=O)c3oc4ccc(F)cc4c(=O)c3C2c2cccc([N+](=O)[O-])c2)no1 (stereo not drawn)	none
Nc1nc2ncc(CNc3ccc(C(=O)N[C@@H](CCC(=O)O)C(=O)O)cc3)nc2c(=O)[nH]1	mcGAS MS inh 82.2!
OC(C#Cc1ccccc1)c1ncc(-c2ccccc2)[nH]1 (stereo not drawn)	none
C=CCn1cc(CN2CCN(Cc3ccc4c(c3)OCO4)C(=O)C2)c(C)n1	none
CC(C)c1cc(-c2nnc3sc(-c4cccnc4)nn23)n[nH]1	none
OCC1(CCCc2ccccc2)CCNCC1	none
NC(=O)c1c(NC(=O)CSCC(=O)O)sc2c1CCCC2	none
CCN(CC)CCNC(=O)c1cnc(C(C)(C)C)s1	none
COC(=O)c1cccc(N=C2N=C(N)c3ccccc32)c1	none
Cc1cccc(NC(=O)c2ccc(S(=O)(=O)Nc3cccc(C(F)(F)F)c3)o2)n1	none
Cc1cc(C(=O)COC(=O)C=Cc2ccco2)c(C)n1CC1CCCO1 (stereo not drawn)	none
O=C(NCCCl)N1CCn2cccc2C1c1ccc(F)cc1 (stereo not drawn)	none
O=C(Cc1ccc(C(F)(F)F)cc1)Nc1ncccc1O	none
COC(=O)C1CCCCN1C(=O)CCc1nnc(CCc2ccc(OC)cc2)o1 (stereo not drawn)	none
O=C(O)c1ccc(C=Nc2ncn[nH]2)cc1	none
Cc1cc(N2C(=O)c3oc4ccccc4c(=O)c3C2c2cccc(F)c2)no1 (stereo not drawn)	mcGAS MS inh 84.3
O=S(=O)(c1ccccc1Cl)N(CCO)c1ccc(Br)cc1	none
O=c1oc2c(O)c(O)cc3c(=O)oc4c(O)c(O)cc1c4c23	mcGAS MS inh 93.4
N#Cc1ccccc1NC(=O)c1c(-c2ccccc2)c(-c2ccccc2)n[nH]c1=O	none
Cc1ccccc1CN1C(=O)C(C)Sc2ccc(-c3ccco3)cc21 (stereo not drawn)	none
O=C(COc1ccc(Cl)c2ccccc12)NCC(F)(F)F	none
CCCCc1cc(=O)[nH]c(-c2ccc(CN3CCN(C(=O)N(C)C)CC3)cc2)n1	none
Cc1cc(O)c(C=O)c2c1C(=O)Oc1c(C)c(O)c3c(c1O2)C(O)OC3=O (stereo not drawn)	mcGAS MS inh 84.6
N=C1/C(=C/c2cccs2)C(=O)N=C2SC(c3ccccc3)=NN12	none
COc1cc(C)c2c(c1C=O)Oc1c(c(C)c(O)c3c1C(O)OC3=O)OC2=O (stereo not drawn)	none
Cc1nnc(NC(=O)c2ccc(S(=O)(=O)Nc3cccc(C(F)(F)F)c3)o2)s1	mcGAS MS inh 75.6
Cn1ccsc1=NC(=S)Nc1ccc2c(c1)OCCO2	none
Cc1ccc2cccc(OCCCOc3ccc(C)c(C)c3)c2n1	none
Cc1cc(C(=O)NC2CC2c2ccccc2)ccc1-n1cncn1 (stereo not drawn)	none
CN1CCC(CN(C)C(=O)NC2CCc3c(Cl)cccc32)CC1 (stereo not drawn)	none
Cc1cccnc1NC(=O)NC1(c2ccc(F)cc2)CCC1	mcGAS MS inh 78.1
CC(C)Cc1cc(-c2nn3c(-c4cnccn4)nnc3s2)n[nH]1	mcGAS MS inh 87.5
CN1CCN(c2ncnc(Oc3ccc4c(c3)OCO4)c2N)CC1	none
COC(=O)CN(Cc1ccccc1)Cc1ccccc1C#N	none
CCC(=O)O[C@H]1[C@H](O[C@@H]2[C@@H](C)[C@H](O[C@H]3C[C@@](C)(OC)[C@@H](O)[C@H](C)O3)[C@@H](C)C(=O)O[C@H](CC)[C@@](C)(O)[C@H](O)[C@@H](C)C(=O)[C@H](C)C[C@@]2(C)O)O[C@H](C)C[C@@H]1N(C)C	none
c1cnc(N2CCCC(c3nc4ccccc4[nH]3)C2)nc1 (stereo not drawn)	none
Cc1ccc(S(=O)(=O)NNC(=O)C(C)C)c(C)c1	none
Nc1c2ccccc2nc2ccccc12 (tested in a mixture with another compound)	none
CC(NC(=O)c1ccco1)C(=O)NCc1ccccc1CN(C)C (stereo not drawn)	none
CCC1=NN2C(=N)/C(=C/c3cccs3)C(=O)N=C2S1	mcGAS MS inh 97.0
CCCC1(CNC(=O)c2c(C)oc3ncn(C)c(=O)c23)CCC1	none
CCCc1cc(C(=O)NCc2cc(C)cc3c(C)c(C)[nH]c23)no1	none
O=C1OC(/C=C/c2cccc(Cl)c2Cl)=NC/1=C\c1ccc([N+](=O)[O-])cc1	mcGAS MS inh 70.9
CCN(CC)c1ccc(C2NC(=O)NC(C)=C2C(=O)OCC2CCCO2)cc1 (stereo not drawn)	none
c1ccc(NC2CCCN(Cc3ccc4c(c3)CCO4)C2)cc1 (stereo not drawn)	none
CCOc1ccc2nc3cc(N)ccc3c(N)c2c1	mcGAS MS inh 92.1!
Cc1oc2ncn(C)c(=O)c2c1C(=O)Nc1cccc(COCC2CC2)c1	mcGAS MS inh 94.4
CC(C)(C)c1cnc(CN2C(=O)CC(C)(c3ccc(Br)cc3)C2=O)o1 (stereo not drawn)	none
O=C1C=C(O)c2ccccc2C1=O	none
O=c1c(=Cc2ccccc2I)sc2nc3ccccc3n12	none
CC(C)Cc1cc(-c2nn3c(-c4cccnc4)nnc3s2)n[nH]1	none
COc1ccc(CCNC(=O)c2cc3ccccc3oc2=O)cc1OC	none
CN(Cc1cnc2nc(N)nc(N)c2n1)c1ccc(C(=O)N[C@@H](CCC(=O)O)C(=O)O)cc1	none
O=C1OC(/C=C/c2cccc(Cl)c2Cl)=NC/1=C/c1ccccc1[N+](=O)[O-]	none
CN1C(=O)CC(C(=O)Nc2ccccc2)SC1=Nc1ccc(Cl)c(C(F)(F)F)c1 (stereo not drawn)	none
COc1cc(OC)cc(C(=O)NC(C)c2cnn(-c3ccccc3C)c2C)c1 (stereo not drawn)	none
COc1cccc(-c2ccc3c(c2)N(Cc2ccc(F)cc2)C(=O)C(C)S3)c1 (stereo not drawn)	none
O=C(NCc1ccccc1)c1cc2ccccc2cc1OCC(=O)N1CCCC1	none
OCc1ccccc1-c1nccc(CCC(F)(F)F)n1	none
CCOC(=O)C1(C)CCN1C(=O)c1cccnc1 (stereo not drawn)	none
CC(C)CC(=O)Nn1cnc2c(cnn2-c2ccccc2)c1=O	none
CC(NC(=O)c1cccc(-c2ccccc2F)c1)c1nn[nH]n1 (stereo not drawn)	none
O=C(CCc1nc2ccccc2[nH]1)N1CCc2c(ncnc2N2CCOCC2)C1	none
CC(C(=O)NC1CCCC1)N(C)CC(=O)Nc1ccc(Cl)c(C(F)(F)F)c1 (stereo not drawn)	none
Cc1nn(C(C)C(=O)NC(N)=O)c(C)c1[N+](=O)[O-] (stereo not drawn)	none
Cc1oc(C)c(C(=O)Nc2cccc(N3CCCC3=O)c2)c1C	none
CN1CCC(N(Cc2ccccc2)C(=O)Nc2ccc(NC(=O)C3CC3)cc2)CC1	none

Screens as filed in PubChem.
